Results with a measured potency or affinity are listed apart. Unmarked numbers belong to inactive results.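 Rule for the calls: active = every repeat run showing a signal drop whose fitted half-maximal concentration is at most twice the top tested concentration; inconclusive = repeat runs disagree, or flat partial drop, or poor fit; inactive = the rest.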
test: general mammalian cell viability loss – activator set, cherry-pick, cytotoxicity control for miR-122 modulator project, dose response (AID 720690); conditions: HEK293T viability, CellTiter-Glo luminescence, 48 h; series mostly up to 26 µM; activity change, negative = cytotoxicity: at the top concentration;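 note: 0% = neutral control wells and -100% = MG132 cytotoxic control wells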

Row | Compound | activity change, negative = cytotoxicity
1 | CCN(C[C@@H]1[C@@H](c2ccccc2)[C@@H](CO)N1C(=O)COC)S(C)(=O)=O | -8.83% [at 23.5 µM]
2 | CN1C(=O)c2cc(NC(=O)c3cccc(F)c3)ccc2OC[C@H]2O[C@@H](CC(=O)O)CC[C@H]21 | 8.84%
3 | COc1cccc(-c2nn(-c3ccccc3)cc2CO)c1 | -5.48%
4 | Cc1ccccc1-c1nc(CN2CCCC(C(=O)NCCCN3CCOCC3)C2)c(C)o1 (centres undefined) | -1.79%
5 | C[C@@H]1CN([C@@H](C)CO)S(=O)(=O)c2ccc(C3=CCCCC3)cc2O[C@@H]1CN(C)C(=O)Nc1ccc2c(c1)OCO2 | -10.2%
6 | COCC(=O)N(C[C@@H]1[C@@H](c2ccccc2)[C@@H](CO)N1C(=O)NC(C)C)C(C)C | 8.23%
7 | O=c1c2cc(N3CCOCC3)ccc2[nH]c(=S)n1CCCN1CCCC1 | 30.1%
8 | CN(C)C(=O)C[C@@H]1CC[C@@H]2[C@@H](COc3ccc(NC(=O)C4CC4)cc3C(=O)N2C)O1 | 6.71%
9 | O=C(CNCCC1=CCCCC1)Nc1ccccc1N1CCCCCC1 | -25.6%
10 | O=C(NC[C@H]1[C@H](c2ccccc2)[C@H](CO)N1CC1CCCC1)c1ccncc1 | 2.8% [at 23.5 µM]
11 | Cc1ccc(-c2nnn(CC(=O)N(CC(=O)NCC3CCCO3)c3ccccc3)n2)o1 (centres undefined) | 16.4%
12 | CN1C(=O)c2cc(NS(C)(=O)=O)ccc2OC[C@@H]2O[C@H](CC(=O)O)CC[C@H]21 | -4.45% [at 23.5 µM]
13 | CN1C(=O)c2cc(NC(=O)c3cccc(F)c3)ccc2OC[C@H]2O[C@H](CC(=O)O)CC[C@@H]21 | -4.45%
14 | CCCNC(=O)N1[C@H](CNC(C)=O)[C@H](c2ccc(C3=CCCC3)cc2)[C@@H]1CO | 0.113%
15 | CNC(=O)C[C@H]1CC[C@@H]2[C@H](COc3ccc(NC(=O)C(C)C)cc3C(=O)N2C)O1 | -17.7% [at 23.5 µM]
16 | CN1C(=O)c2cc(NC(=O)c3cccc(F)c3)ccc2OC[C@H]2O[C@@H](CC(=O)O)CC[C@@H]21 | -1.64%
17 | COC(=O)C[C@H]1CC[C@@H]2[C@@H](COc3ccc(NC(=O)c4ccc(F)c(F)c4)cc3C(=O)N2C)O1 | -4.61%
18 | O=C(Nc1ncc(Cc2cccc(C(F)(F)F)c2)s1)c1ccc(-c2cccc([N+](=O)[O-])c2)o1 | -18.3%
19 | Cc1cc(C(=O)Nc2ccc3c(c2)C(=O)N(C)[C@H]2CC[C@@H](CC(=O)N[C@@H](C)c4ccccc4)O[C@H]2CO3)no1 | -6.39% [at 23.5 µM]
20 | CN(C)CCCNC(=O)C[C@H]1CC[C@H]2[C@H](COc3ccc(NC(=O)c4cccc(F)c4)cc3C(=O)N2C)O1 | -18.8%

Row | Compound | activity change, negative = cytotoxicity
21 | CC(C)NC(=O)N1[C@H](CO)[C@@H](c2ccccc2)[C@@H]1CNC(=O)CN(C)C | -3.2%
22 | COc1ccc(CNCCC(c2ccc(OC)cc2)c2ccccc2OC)cc1 (centres undefined) | -48.3%
23 | CCCNC(=O)Nc1ccc2c(c1)C(=O)N(C)[C@@H]1CC[C@H](CC(=O)NCC3CCCCC3)O[C@H]1CO2 | 3.61%
24 | O=C(NC[C@@H]1[C@@H](c2ccccc2)[C@H](CO)N1C(=O)C1CCC1)NC1CCCC1 | -1.54% [at 23.5 µM]
25 | COC(=O)C[C@H]1CC[C@@H]2[C@@H](COc3ccc(NC(=O)c4cscn4)cc3C(=O)N2C)O1 | -6.16%
26 | COc1cccc(-c2ccc3c(c2)O[C@H](CN(C)C(=O)C2CCOCC2)[C@H](C)CN([C@H](C)CO)S3(=O)=O)c1 | -18.6%
27 | Fc1ccccc1-c1nc(-c2ccncc2)no1 | -12.1%
28 | CCOc1cc(-c2nccc3cc(OC)c(OC)cc23)cc(OCC)c1OCC | -21.8%
29 | C[C@@H]1CN([C@H](C)CO)S(=O)(=O)c2ccc(C3=CCCCC3)cc2O[C@@H]1CN(C)C(=O)Nc1ccc2c(c1)OCO2 | -32.2%
30 | C/C=C/c1ccc([C@H]2[C@@H](CO)N(C(=O)C3CC3)[C@H]2CNC(=O)NC(C)C)cc1 | 0.786%
31 | O=C(N[C@H]1CC[C@H](CCn2cc(C3(O)CCCC3)nn2)O[C@H]1CO)c1ccccc1F | -20.6%
32 | CN(C(=O)c1ccccc1Cl)C1CCCCC1 | -4.24%
33 | COC(=O)C[C@@H]1CC[C@@H]2[C@H](COc3ccc(NC(=O)c4ccc(F)c(F)c4)cc3C(=O)N2C)O1 | 5.94%
34 | CN1C(=O)c2cc(NC(=O)Nc3ccccc3F)ccc2OC[C@@H]2O[C@H](CC(=O)O)CC[C@@H]21 | -1.17% [at 23.5 µM]
35 | CC(C)NC(=O)N1[C@H](CO)[C@@H](c2ccccc2)[C@@H]1CN(C)C(=O)c1cccnc1 | -0.275%
36 | COc1cc(NC(=O)c2c(F)c(F)c(F)c(F)c2F)c(OC)cc1Cl | 4.98%
37 | COc1cccc(NC(=O)N2[C@H](CO)[C@@H](c3ccccc3)[C@H]2CNCC(C)C)c1 | -36.4%
38 | Cc1ccc(-c2nc(C(Cl)Cl)c3ccccc3n2)cc1 | -34.8%
39 | Cc1[nH]c(=O)c(C#N)cc1-c1ccccc1 | -8.29%

Source: PubChem BioAssay AID720690 (Broad Institute, 2013)
